According to PubChem BioAssay (NCATS):
Results filed as inconclusive are left out. Unmarked numbers belong to inactive results. Calls of active or inactive are those of the source. The call rests on the fitted dose curve; in most records, active means well fitted cell-killing curve with a large enough effect; inconclusive means small, poorly fitted or top-dose-only effect; inactive means flat fitted curve, though single readings scatter.

Experiment: Cellular viability qHTS for adrenocortical cancer (ACC) cell line NCI-H295R (AID 1963990); further: nearly all actives have a fitted effect of over 60% in size;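 on activity change, negative = viability loss: 0% = DMSO only wells and -100% = full killing with cytotoxic reference compound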
Conditions: CellTiter-Glo ATP luminescence, 48 h; series mostly up to 46.1 µM; activity change, negative = viability loss: at the top concentration
Summary of the method: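 IC50 and maximal efficacy derive from four-parameter logistic modelling of titration curves, with reads scaled between DMSO-only wells (0%) and doxorubicin hydrochloride (100% inhibition). Compounds spanned up to 46 uM over 48 h.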

Compound	activity change, negative = viability loss [%]	Potency
COc1nc(N)nc2c1ncn2C1OC(CO)C(O)C1O (stereo unspecified)	0.271	
CNC(=O)Cn1cc(-c2ccc3c(c2)C(F)CC32NC(=O)N(CC(=O)N(Cc3ccc(F)cc3)[C@@H](C)C(F)(F)F)C2=O)cn1 (stereo partly specified)		inactive
Cc1ccccc1N1CCN(CCc2nnc3n2CCCC3)CC1	-18.8	
COc1ccc(Cl)c(Nc2nc3ccccc3nc2NS(=O)(=O)c2cccc(NC(=O)C(C)(C)N)c2)c1		20 µM (active)
COc1cc(NC(C)CCCN)c2ncccc2c1 (stereo unspecified)		8.2 µM (active)
C/C=C/C=N/NC(=O)c1ccncc1	-13.9	
CCCC(=O)O[C@]1(C(=O)CC)CC[C@H]2[C@@H]3CCC4=CC(=O)CC[C@]4(C)[C@H]3[C@@H](O)C[C@@]21C	-6.35	
O=C1OC(CN2CCOCC2)CN1/N=C/c1ccc([N+](=O)[O-])o1 (stereo unspecified)		16.4 µM (active)
CC[C@]12CCCN3CCc4c(n(c5ccccc45)[C@@](O)(C(=O)OC)C1)[C@@H]32	-20.8	
O=C1C(O)=C(O)C(=O)C(O)=C1O	0.984	
O=C(NOCCO)c1cc(CN2OCCCC2=O)c(F)c(F)c1Nc1ccc(I)cc1F		25.1 µM (active)
CC1CCc2c(N3CCC(O)CC3)c(F)cc3c(=O)c(C(=O)O)cn1c23 (stereo unspecified)	3.19	
Cc1cc(Oc2ccc3nc(COc4ccc(CC5SC(=O)NC5=O)cc4)n(C)c3c2)cc(C)c1N (stereo unspecified)	15.1	
CC1(C)S[C@H]2[C@H](NC(=O)[C@@H](N)c3ccc(O)cc3)C(=O)N2[C@H]1C(=O)O	-2.56	
COCCc1ccc(OCC(O)CNC(C)C)cc1 (stereo unspecified)	3.08	
NC(=O)c1cc[n+](CC2=C(C(=O)[O-])N3C(=O)[C@@H](NC(=O)Cc4cccs4)[C@H]3SC2)cc1	0.361	
